FBW7 activator: FBW7 E3 ligase activators, primary screen, biochemical, AlphaScreen, human | AlphaScreen FBW7–phospho-cyclin E peptide binding, activator screen | normalized activity (activation), % at 26.1 µM | 0.13% of 650,000 active; in the data active = normalized activity above about 1.9%;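 also: purified mutant Fbw7 with reduced substrate affinity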
MITF primary: MITF inhibitors, primary screen, biochemical, AlphaScreen, human; Microphthalmia-associated transcription factor (Homo sapiens), O75030; AlphaScreen MITF homodimerization, bead proximity signal; inhibition, % at 2.6 µM; 0.91% of 650,000 active; AID 1259374, 2018; in the data active = inhibition above about 50%
GPR151 activ: activators of human GPR151, primary screen, cell-based, PathHunter beta-arrestin, luminescence; activation, % at 11.2 µM; AID 1508602, 2020; G-protein coupled receptor 151 (Homo sapiens), Q8TDV0; PathHunter beta-arrestin GPR151 cells; 1% of 650,000 active; in the data active = activation above about 4.9%
Target sequence (Q8TDV0 whole entry, looked up): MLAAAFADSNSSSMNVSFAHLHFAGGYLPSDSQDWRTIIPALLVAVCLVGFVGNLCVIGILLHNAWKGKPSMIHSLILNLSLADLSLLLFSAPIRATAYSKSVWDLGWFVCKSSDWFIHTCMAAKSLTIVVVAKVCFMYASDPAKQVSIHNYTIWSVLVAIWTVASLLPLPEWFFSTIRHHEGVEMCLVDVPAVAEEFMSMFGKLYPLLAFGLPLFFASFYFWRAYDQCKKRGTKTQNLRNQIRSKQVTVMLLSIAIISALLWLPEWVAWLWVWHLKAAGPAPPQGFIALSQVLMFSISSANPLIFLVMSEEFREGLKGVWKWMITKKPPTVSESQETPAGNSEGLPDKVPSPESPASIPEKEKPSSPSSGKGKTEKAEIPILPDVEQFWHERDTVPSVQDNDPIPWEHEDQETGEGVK
TEAD-YAP block: TEAD-YAP interaction inhibition, primary screen, TEAD-YAP interaction inhibitor project, luminescence, HEK-TIYL cells; TEAD-Gal4/YAP UAS-luciferase luminescence; inhibition, % at 9.12 µM; 1.4% of 640,000 active; AID 1259422, 2018; in the data active = inhibition above about 32%
MITF inh conf: MITF inhibitors, retest of hits, confirmation, biochemical, AlphaScreen, triplicate; shares compounds with MITF primary; AlphaScreen MITF homodimerization, biotin/His-MITF beads; inhibition, % at 2.6 µM; 16% of 4,700 active;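 active = inhibition above a cutoff derived from the DMSO control wells, cut at about 28% in these data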;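 also: inhibitors lower the bead chemiluminescence by keeping MITF from dimerizing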
AlphaScreen intf2: AlphaScreen optical interference compounds, counter-screen for MITF inhibitor project, biochemical, triplicate; shares compounds with MITF primary; LysRS AlphaScreen counterscreen, signal interference; inhibition, % at 2.6 µM; 7.6% of 4,700 active;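 active = inhibition above a cutoff derived from the DMSO control wells, cut at about 30% in these data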
Hits are given with their value; i = inactive; nt = no result given. Only some compounds are listed: those with a hit (about 3.5% of all), similar ones and a draw of the others.

SMILES	FBW7 activator	MITF primary	GPR151 activ	TEAD-YAP block	MITF inh conf	AlphaScreen intf2
Clc1ccc(-c2[nH]ncc2CNCc2cccnc2)cc1	i	58	i	i	i	i
O=C(O)C1CCN(c2ncc(-c3ccc(Cl)cc3)cn2)CC1	i	61	i	i	i	i
Cc1ccc(OCCN2CCN(CC(O)Cn3c4ccccc4c4ccccc43)CC2)cc1 (centres undefined)	i	74	i	i	i	i
COc1cccc(C(C[N+](=O)[O-])c2c[nH]c3ccccc23)c1OC (centres undefined)	i	i	i	i	nt	nt
CS(=O)(=O)N1CCN(c2ccc(-c3ccccn3)nn2)CC1	i	87	i	i	107	101
CC(C)c1ccc(N2C(=O)N(Cc3cc(=O)n4ccccc4n3)c3ccccc3S2(=O)=O)cc1	i	i	i	i	nt	nt
O=C(O)COc1cc2oc(=O)c3c(c2cc1Cl)CCCC3	i	i	i	i	nt	nt
c1ccc(CN2CCC(NCc3c[nH]c4ccccc34)CC2)cc1	i	61.9	i	i	i	i
CC(C)=CCN1CCNC(=O)C1CC(=O)NC1CCN(c2ccccc2)CC1 (centres undefined)	i	i	i	i	nt	nt
FC(F)(F)c1ccc(Cn2cnc3c(NCc4ccccc4)nc(-c4ccc(N5CCOCC5)nc4)nc32)cc1	i	i	i	i	nt	nt
COc1cc(OC)c(OC)cc1/C=N\NC(=O)CCC1C(=O)NN=C1C (centres undefined)	i	i	i	i	nt	nt
CCOC(=O)N1CCN(C(=O)CN2CCN(CC)CC2)CC1	i	71	i	i	i	i
c1ccc(Oc2cccc(CN3CCN(Cc4ccncc4)CC3)c2)cc1	i	69.4	i	i	i	i
O=C(N1CCOCC1)C1(c2cccs2)CCOCC1	i	i	i	i	nt	nt
FC(F)(F)c1ccc(CN2CCSCC2)cc1	i	58	i	i	i	i
CCC(C)c1ccccc1OCCCNCCO (centres undefined)	i	59	i	i	i	i
COc1ccc(NC(=O)CCN2C(=O)c3ccccc3S2(=O)=O)cc1	i	i	i	i	nt	nt
COc1cc(CN2CCN(Cc3ccccc3Br)CC2)c([N+](=O)[O-])cc1OC	i	71	i	i	i	i
CCCC(=O)Nc1nnc(-c2ccc3c(c2)CCCC3)o1	i	i	i	i	nt	nt
COc1ccc2ccccc2c1C1NC(=O)N(Cc2ccccc2)C(C)=C1[N+](=O)[O-] (centres undefined)	i	i	i	i	nt	nt
O=C(Nc1cc([N+](=O)[O-])ccc1C(=O)NCCc1ccccc1)c1ccccc1	i	66.9	i	i	i	i
O=C(Nc1ccc(N2CCOCC2)cc1)c1csc(Nc2ccncn2)n1	i	i	i	i	nt	nt
CC(=O)Nc1ccc(C(=O)NC(CC(=O)O)c2cccc([N+](=O)[O-])c2)cc1 (centres undefined)	i	60	i	i	i	i
Cc1cc(C)n(-c2ccc(C(=O)OCC(=O)c3ccccc3)cc2)n1	i	i	i	i	nt	nt
CC(=O)c1ccc(NC(=O)N2CCN(Cc3nc4ccccc4[nH]3)CC2)cc1	i	i	i	i	nt	nt
SMILES	FBW7 activator	MITF primary	GPR151 activ	TEAD-YAP block	MITF inh conf	AlphaScreen intf2
CCn1c(=O)n(CC(=O)N2CCCCC2)c2cccnc21	i	i	i	i	nt	nt
COc1ccccc1C(c1sc2nc(C)nn2c1O)N1CCC(C(N)=O)CC1 (centres undefined)	i	i	i	i	nt	nt
CC1CCC(N2CCN(Cc3ccccc3F)CC2)CC1 (centres undefined)	i	63	i	i	i	i
COc1ccc(-c2cnnc(NCc3cnc(C)cn3)n2)cc1	i	i	i	i	nt	nt
c1ccc(CN2CCC(NCc3ccccn3)CC2)cc1	i	61.6	i	i	i	i
COc1cc(OC)cc(C(=O)N2CCN(Cc3ccc(C(F)(F)F)cc3)CC2)c1	i	52.1	i	i	i	i
Cc1cc(Cl)cc(Br)c1OCCNCCN(C)C	i	53	i	i	i	i
Cc1cc2nnc(SCc3cn4cccnc4n3)n2c2ccccc12	i	i	i	i	nt	nt
CCC(C)NC(=O)c1ccc2c(=O)n(Cc3ccccc3OC)c(=S)[nH]c2c1 (centres undefined)	i	i	i	i	nt	nt
NC(=O)C1CCN(C2=NS(=O)(=O)c3ccccc32)CC1	i	i	i	i	nt	nt
CCN1C(=O)C2(/C(=C(\O)c3ccc(C)cc3)C(=O)C(=O)N2CCOC)c2ccccc21 (centres undefined)	i	i	i	i	nt	nt
CN(C(=O)C1CCN(S(=O)(=O)c2ccc3c(c2)OCC(=O)N3)CC1)C1CCCCC1	i	i	i	i	nt	nt
COc1ccccc1NC(=S)N(CCN(C)C)C(C)c1ccccn1 (centres undefined)	i	65.6	i	i	i	100.3
Cc1ccc(N(CC(=O)NC(C(C)C)C(C)C)S(C)(=O)=O)cc1C	i	68	i	i	i	i
CCCCN(CC)C(=O)c1c[nH]c2ccc(S(=O)(=O)N(C)c3ccc(Cl)cc3)cc2c1=O	i	i	i	i	nt	nt
Clc1cccc(Cl)c1OCCCCn1ccnc1	i	52	i	i	i	i
C=CCNC1CCN(c2ccc(NC(=O)c3ccc(OC)cc3)cc2)CC1	i	60	i	i	i	i
CN(C)C(CNCC(=O)NC(=O)Nc1ccc2c(c1)OCCO2)c1ccccc1 (centres undefined)	i	79	i	55	i	i
C=CCNCCOc1ccc(C)cc1[N+](=O)[O-]	i	52	i	i	i	i
COC(=O)Oc1c(Cl)cc2oc(=O)sc2c1[N+](=O)[O-]	i	i	i	i	nt	nt
N#Cc1ccccc1S(=O)(=O)N1CCN(CC(O)COc2ccccc2F)CC1 (centres undefined)	i	51	i	i	i	i
CSc1nnc(CN2CCSCC2)n1C	i	64	i	i	i	i
Cc1ccc(NCN2C(=O)C3CC(Br)C(Br)CC3C2=O)cc1C (centres undefined)	i	i	i	i	nt	nt
Clc1ccc(CN2CCN(Cc3cccnc3)CC2)cc1	i	84.4	i	i	i	i
CCOC(=O)N1CCN(C(=O)CN2CCC(Cn3cnc4ccccc43)CC2)CC1	i	76	i	i	i	i
SMILES	FBW7 activator	MITF primary	GPR151 activ	TEAD-YAP block	MITF inh conf	AlphaScreen intf2
O=C(C1CCCN(Cc2ccncc2)C1)N1CCc2ccccc2C1 (centres undefined)	i	90	i	i	i	i
Cc1ncc(CO)c(/C=N/NC(=O)c2ccccc2O)c1O	i	i	i	i	nt	nt
CCc1cccc(OCCCNC(C)CC)c1 (centres undefined)	i	81.6	i	i	i	i
O=C1OC(OC(=O)c2ccco2)C(Nc2ccccc2)=C1Cl (centres undefined)	i	70.8	i	i	i	i
CCCS(=O)(=O)N1CCN(Cc2ccc3c(c2)OCO3)CC1	i	53.3	i	i	i	i
C=CCc1cc(OC)ccc1OCCCCN1CCN(C)CC1	i	76	i	i	i	i
Cc1ccc([N+](=O)[O-])cc1-c1ccc(/C=C2/SC(=O)NC2=O)o1	i	i	i	i	nt	nt
COc1ccc(NC(=O)c2cnn(-c3ccccc3)c2NC(=O)c2ccco2)cc1	i	i	i	i	nt	nt
Cc1ccc(C)c(OCCCCNCCO)c1C	i	55.5	i	i	i	i

Source: PubChem
